Records with an inconclusive call do not appear. Unmarked numbers belong to inactive results. Activity calls are given as the source filed them. Calls come from the whole dose curve; as a rule, active = well fitted cell-killing curve with a large enough effect; inconclusive = small, poorly fitted or top-dose-only effect; inactive = flat fitted curve, though single readings scatter.
Potency is the fitted concentration of half-maximal effect.

A short description of the assay: Cellular viability qHTS for adrenocortical cancer (ACC) cell line NCI-H295R (AID 1963990).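 For activity change, negative = viability loss: 0% = DMSO only wells and -100% = full killing with cytotoxic reference compound.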 Note: nearly all actives have a fitted effect of over 60% in size. The note with it: CellTiter-Glo ATP luminescence, 48 h; series mostly up to 46.1 µM; activity change, negative = viability loss: at the top concentration. An outline of the steps:
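Compound titrations (up to 46 uM final) are applied to NCI-H295R cultures for 48 h at 37C. Viable cell number is estimated by CellTiter-Glo signal, normalised to DMSO and doxorubicin controls.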
Regarding `CC1(C)C(N(O)C(=O)Nc2ccc(Cl)cc2)N(c2ccc(Cl)cc2)C(=O)N1CC(=O)N/N=C/C=C/c1ccc([N+](=O)[O-])o1` (stereo unspecified), the Potency is 20 µM (active).
On to `CC(C)n1cc(-c2ccc3c(c2)N(C)CC3)c2c(NS(=O)(=O)c3ccn(C)n3)ccnc21`, for which the “activity change, negative = viability loss” value was 1.08%.
Consider `C=CC(=O)Nc1cccc(Oc2nc(Nc3ccc(N4CCN(C)CC4)c(F)c3)nc3[nH]ccc23)c1`, for which the Potency is 8.91 µM (active).
As for `CC(=O)NC(CS)C(=O)O` (stereo unspecified), the “activity change, negative = viability loss” value was -3.44%.
As to `CCOC(=O)NNc1ccc(N(CC)CC(C)O)nn1` (stereo unspecified), the “activity change, negative = viability loss” value is -2.51%.
Turning to `Cc1cc(C)nc(NS(=O)(=O)c2ccc(N)cc2)n1`, the “activity change, negative = viability loss” value is -2.08%.
Take `Cc1cc(/C=c2/sc3nc4ccccc4n3c2=O)c(C)n1-c1ccccc1`: the “activity change, negative = viability loss” value was -15%.
Consider `CCCC(=O)O[C@]1(C(=O)CC)CC[C@H]2[C@@H]3CCC4=CC(=O)CC[C@]4(C)[C@H]3[C@@H](O)C[C@@]21C`, for which the “activity change, negative = viability loss” value is -6.35%.
As to `CCOc1ccc2ccccc2c1C(=O)N[C@@H]1C(=O)N2[C@@H]1SC(C)(C)[C@@H]2C(=O)O`, the “activity change, negative = viability loss” value was -34.2%.
With `O=C(NCC(=O)N1CCCC1)Nc1ccc2cnccc2c1`, the “activity change, negative = viability loss” value was -18.5%.
Same read-out and setting: in the case of `CCCCC1(COC(=O)CCC(=O)O)C(=O)N(c2ccccc2)N(c2ccccc2)C1=O` it was -10.7%.
For the molecule `Nc1ncnc2c1ncn2[C@@H]1O[C@H](CO)[C@@H](O)[C@H]1O`, the “activity change, negative = viability loss” value is 23.8%.
Take `Cc1cc2nc3ccc(=[N+](C)C)cc-3sc2cc1N`: the Potency is 5.8 µM (active).
With `Nc1ncnc2nc[nH]c12`, the “activity change, negative = viability loss” value is 8.19%.
Take `C/C(=C(\CCO)SS/C(CCO)=C(\C)N(C=O)Cc1cnc(C)nc1N)N(C=O)Cc1cnc(C)nc1N`: the “activity change, negative = viability loss” value was 0.0181%.
On to `CCCCOc1nc(N)c2c(n1)N(Cc1cccc(CN3CCCC3)c1)CC(=O)N2`, for which the “activity change, negative = viability loss” value was -4.49%.

The record behind these values is PubChem BioAssay (NCATS).
